High-throughput results from PubChem.
NLRP3 yeast inh – NALP3 inhibition in yeast; Yeast reconstituted NLRP3/ASC/caspase-1, beta-gal luminescence, 24 h; inhibition, % at 10 µM; 330,000 compounds, 0.39% hits;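 active = inhibition of 50% or more; inactive = inhibition below 50%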;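 also: plate controls were induced DMSO wells for no effect and uninduced yeast grown without galactose for full effect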
TIM10 inh – TIM10 yeast growth inhibition; AID 463195; inhibition, % at 10 µM; S. cerevisiae TIM10 strain growth, BacTiter-Glo luminescence, 24 h; 330,000 compounds, 1.4% hits;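 active = inhibition of 40% or more at the single tested concentration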;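 also: wild-type TIM10 isogenic control strain grown at permissive 25 °C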
NALP1 yeast inh – blocks the NALP1 inflammasome reconstituted in yeast; S. cerevisiae NALP1/ASC/caspase-1 growth, X-gal OD620, 72 h; inhibition, % at 10 µM; 280,000 compounds, 0.61% hits; in the data active = inhibition mostly above about 24%, no sharp cut-off; inactive = mostly below about 32%
tim23-1 inh – inhibits growth of tim23-1 mutant yeast. S. cerevisiae tim23-1 growth, BacTiter-Glo luminescence, 24 h. 330,000 compounds, 1.3% hits. inhibition, % at 20 µM;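 active = growth inhibition of the mutant yeast at or above 50%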;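 also: temperature-sensitive mutant grown at 25 °C; plate controls were DMSO-treated mutant yeast for no effect and medium wells lacking yeast for full effect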
tim10-1 inh – inhibits growth of tim10-1 mutant yeast; inhibition, % at 20 µM; 330,000 compounds, 2.2% hits; AID 463190; S. cerevisiae tim10-1 ts strain growth, BacTiter-Glo, 24 h;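 active = inhibition of at least 40%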;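 also: mutant grown at 25 °C; 0% = DMSO wells with yeast and 100% = wells holding no yeast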
V-ATPase pHluor – yeast V-ATPase proton transport regulation by pHLuorin; S. cerevisiae, pHLuorin cytosolic pH fluorescence; response, % at 10 µM; 350,000 compounds, 0.37% hits; AID 504577; in the data active = response mostly above about 7.3%, no sharp cut-off; inactive = mostly below about 5.4%; also: actives read high
Starred values were filed as active, the others as inactive; / = no result shown. Rows were chosen to be rich in hits. Some 4.2% of all compounds tested hit in one or more screens of this group.

SMILES | NLRP3 yeast inh | TIM10 inh | NALP1 yeast inh | tim23-1 inh | tim10-1 inh | V-ATPase pHluor
Cc1cc(C)c(CC(=O)c2ccccc2)c(C)c1 | / | / | / | / | / | 4
CCOc1ccc(S(=O)(=O)NCc2ccccn2)cc1 | -1 | 19 | 42* | 13 | 21 | 1
Cn1c(-c2c(N)n(CCCc3ccccc3)c3nc4ccccc4nc23)nc2ccccc21 | / | / | 41* | / | / | -7
O=[N+]([O-])c1ccc(N2CCCCC2)cn1 | 10 | 9 | 12 | -14 | 2 | 2
O=C(Nc1nnc(C2CC2)s1)c1n[nH]c(=O)c2ccccc12 | -4 | -16 | -4 | -17 | 7 | -5
CCOC(=O)C1(C)NC(c2ccco2)C2C(=O)N(CC)C(=O)C21 (configuration not stated) | 4 | 1 | -6 | 12 | 3 | 1
CC1CCc2nc(NC(=O)C3CCCO3)sc2C1 (configuration not stated) | 11 | 9 | 33* | 22 | 13 | 7
Cc1cc(Cl)c(OCCCn2ccnc2)c(Br)c1 | 10 | -13 | 50* | -1 | 24 | 3
COc1cccc(Nc2nc(-c3ccccc3O)nc3ccccc23)c1 | 12 | 13 | 3 | 7 | -24 | 0
O=C(Oc1c(CN2CCOCC2)cc(Cl)c2cccnc12)c1ccccc1Cl | 41 | 22 | 7 | 44 | 33 | 0
CCN1CCN(C2=CC3=CC(=C(C#N)C#N)CCC3CC2)CC1 (configuration not stated) | / | / | 6 | / | / | 28*
N/C(=N\OC(=O)COc1ccccc1)c1ccc(Cl)cc1 | 12 | 18 | 8 | 16 | 14 | -2
c1cc2c(c(NCc3ccncc3)c1)CCCC2 | 3 | -1 | 38* | -3 | -11 | 3
Cc1ccc(S(=O)(=O)c2c(COC(=O)c3ccccc3Cl)c(-c3ccccc3)nn2C)cc1 | 0 | 7 | 42* | 13 | 6 | 1
CN(CC(=O)NCc1cccnc1)S(=O)(=O)c1ccc2c(c1)c(=O)n(C)c(=O)n2C | 11 | 0 | 44* | -10 | 3 | -2
Cc1onc(-c2ccccc2)c1C(=O)Nc1ccnn1C1CCCCC1 | 3 | 5 | 32* | 25 | 16 | -3
CCc1ccccc1NC1=NCC(=O)N1Cc1ccccc1 | -56 | -4 | 7 | -28 | 24 | 16*
O=C1C=CC2=C3c4cc(O)c(O)cc4CC3(O)COC2=C1O (configuration not stated) | / | / | / | / | / | 1
Cn1nc(C(F)(F)F)c(-c2ccc(Br)cc2)c1NC(=O)Nc1ccc(F)cc1F | 19 | 13 | / | 6 | -14 | 2
Cc1c(CC(=O)O)c(=O)oc2c(C)c(OCc3nn[nH]n3)ccc12 | -1 | 5 | 37* | 10 | -11 | 0
COCCCN(CCCN)Cc1ccco1 | 45 | -12 | 71* | -3 | 19 | -3
COc1cccc(-c2noc(CCC(=O)Nc3cccnc3)n2)c1 | 6 | 5 | 7 | 4 | 9 | 0
CCCCc1nc2cc(C(=O)N(C)CCc3cn[nH]c3)ccc2o1 | -2 | 3 | -9 | 8 | -1 | 15*
CCCC(=O)Nc1sc(C)c(-c2ccc(C(C)CC)cc2)c1C#N (configuration not stated) | -6 | -12 | -4 | 0 | 7 | 16*
Cc1ccc(S(=O)(=O)N2CCCCC2)cc1NC(=O)c1cc2ccccc2o1 | -18 | 31 | / | 41 | 21 | 27*
COc1ccc(CCNCC(=O)Nc2ccc(C)c(S(=O)(=O)N(C)C)c2)cc1OC | 11 | 3 | 36* | 10 | -5 | -6
Cc1ccc(S(=O)(=O)/N=c2\ccc(Cl)cn2C(F)F)cc1 | -5 | 3 | 38* | 12 | 20 | -1
Cc1c(N)cc(S(=O)(=O)O)cc1NC(=O)c1cccc([N+](=O)[O-])c1 | / | / | / | / | / | 3
O=C(c1cccc(Cl)c1)N1CCN(c2ncnc3c2cnn3-c2ccccc2)CC1 | 13 | 13 | 25* | 30 | 17 | -1
COc1ccc(N(CC(=O)NCc2ccc(F)cc2)C(=O)c2snc(C(N)=O)c2N)cc1 | 14 | 2 | 17 | -11 | -5 | 11
